From PubChem BioAssay
ELG1 genotoxic: qHTS screen for small molecules that induce genotoxicity in human embryonic kidney (HEK293T) cells expressing luciferase-tagged ELG1; HEK293T ELG1-luciferase reporter, luminescence, 16 h; Potency, µM (titrated, usually from 46 µM), without a hit: top-dose activity change, positive = activation, usual class: activators; 330,000 tested, 1.3% active; also: % of control where 0% means no effect; nearly all actives have a fitted effect of over 60% in size
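HEK293T cells expressing luciferase-tagged ELG1 were exposed to compound or DMSO vehicle for 16 hr at 37 °C and 5% CO2. Luciferase activity was then measured with ONE-Glo after 30 min at room temperature.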
Rab9 promoter act: qHTS Assay for Rab9 Promoter Activators | 320,000 tested, 2.8% active | Potency, µM (doses to about 9.22 µM), for the others: top-dose activation, negative = inhibition, usual class: activators | Huh7 Rab9 promoter-luciferase reporter, luminescence, 24 h; also: % of control where 0% means no effect; nearly all actives have a fitted effect of over 60% in size
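Huh7 reporter line, Rab9 promoter upstream of luciferase. Compound exposure 24 h at 37 °C in reduced-serum medium with 10% FBS. Read-out: luminescence.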
FLuc counter: qHTS profiling assay for firefly luciferase inhibitor/activator using purifed enzyme and Km concentrations of substrates (counterscreen for miR-21 project). 360,000 tested, 6.9% active. purified FLuc, Km substrates, luminescence inhibition. Potency, µM (top dose mostly 57.5 µM), inactives show top-dose activity change, negative = inhibition, hits mostly inhibitors. Luciferin 4-monooxygenase (Photinus pyralis), P08659;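 also: plate controls were vehicle for no effect and reference inhibitor for full effect; nearly all actives have a fitted effect of over 55% in size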
Target sequence (P08659 whole entry, looked up): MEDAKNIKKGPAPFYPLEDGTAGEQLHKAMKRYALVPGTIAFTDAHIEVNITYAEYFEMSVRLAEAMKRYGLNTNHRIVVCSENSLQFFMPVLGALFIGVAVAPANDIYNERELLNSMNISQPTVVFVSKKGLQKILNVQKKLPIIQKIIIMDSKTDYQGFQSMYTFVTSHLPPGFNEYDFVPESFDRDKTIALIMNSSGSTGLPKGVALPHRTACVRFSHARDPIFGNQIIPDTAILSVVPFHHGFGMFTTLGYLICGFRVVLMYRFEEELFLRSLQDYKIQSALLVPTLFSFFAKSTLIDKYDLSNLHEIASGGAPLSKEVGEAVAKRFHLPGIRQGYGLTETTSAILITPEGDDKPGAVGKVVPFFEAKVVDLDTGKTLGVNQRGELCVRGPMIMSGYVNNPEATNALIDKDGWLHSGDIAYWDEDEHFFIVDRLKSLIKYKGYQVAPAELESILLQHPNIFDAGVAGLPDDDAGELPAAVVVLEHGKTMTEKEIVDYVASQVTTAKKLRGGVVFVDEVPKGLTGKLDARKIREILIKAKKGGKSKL
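Purified P. pyralis luciferase (10nM final) with 10uM D-luciferin and 10uM ATP (Km levels) in 50mM Tris acetate pH 7.5, 10mM Mg acetate, 0.01% Tween-20, 0.05% BSA; qHTS 6-point titration, ~60 µM downward; luminescence read.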
ELG1 DNA repair: qHTS screen for small molecules that inhibit ELG1-dependent DNA repair in human embryonic kidney (HEK293T) cells expressing luciferase-tagged ELG1 | HEK293T ELG1-luciferase reporter, luminescence, 16 h; DNA damage induced by 5-fluorouridine | Potency, µM (doses to about 46.1 µM), for inactives: at the top dose activity change, negative = inhibition, actives largely listed as inhibitors | 330,000 tested, 2.3% active; also: % is scaled to controls: 0 for no effect and ±100 for the full control effect; nearly all actives have a fitted effect of over 55% in size
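Luminescence from the luciferase reporter, measured 30 min after ONE-Glo reagent at room temperature, was the read-out. Beforehand, 2,000 cells per well were exposed for 16 hr at 37 °C to 5-fluorouridine together with compound or vehicle.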
SMN2 splice up: qHTS Assay for Enhancers of SMN2 Splice Variant Expression. HEK293 SMN2-luciferase splicing reporter, luminescence, 30-36 h. Potency, µM (highest dose often 46.1 µM), without a hit: at the top dose activity change, positive = activation, most hits filed as activators. 210,000 tested, 2.8% active. AID 1458, 2008; also: % of control where 0% means no effect; nearly all actives have a fitted effect of over 55% in size
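HEK293 cells carry an SMN2 minigene-luciferase reporter in which exon 7 inclusion puts luciferase in frame. Cells were seeded at 2000 cells/well, attached for 10-12 hours, then exposed to compounds for 30-36 hours at 37C before ONE-Glo luminescence.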
NPC1 prom act: qHTS Assay for NPC1 Promoter Activators; 320,000 tested, 2.4% active; AID 485313, 2010; Huh7 NPC1 promoter luciferase reporter, 24 h; Potency, µM (titrated, usually from 9.22 µM), for the others: at the top dose activation, most hits filed as activators; also: % of control where 0% means no effect; nearly all actives have a fitted effect of over 60% in size
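Stable NPC1-promoter luciferase Huh7 line; cpd (DMSO) 24 h, 37 °C, 5% CO2; Amplite luciferase reagent 10 min RT; luminescence readout. qHTS format.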
ELG1 FLuc counter: qHTS screen for small molecules that inhibit ELG1-dependent DNA repair: Hit Confirmation in Cell-Based Luciferin Assay. cell-free firefly luciferase luminescence counter-screen, ViewLux. shares compounds with ELG1 DNA repair. 350 tested, 3% active. Potency, µM (doses to about 46.1 µM), inactives show at the highest dose activity change, negative = inhibition, usual class: inhibitors. AID 624247, 2012; also: % is scaled to controls: 0 for no effect and ±100 for the full control effect
ELG1 Luc conf: HTS assay for small molecules that inhibit ELG1-dependent DNA repair in human embryonic kidney (HEK293T) cells expressing luciferase-tagged ELG1: Hit Confirmation. Potency, µM (titrated, usually from 46.1 µM), without a hit: at the highest dose activity change, negative = inhibition, actives largely listed as inhibitors. 670 tested, 68% active. shares compounds with ELG1 DNA repair. HEK293T ELG1-luciferase levels, luminescence; cells co-treated with 5-fluorouridine. AID 624248, 2012; also: % is scaled to controls: 0 for no effect and ±100 for the full control effect; nearly all actives have a fitted effect of over 55% in size
ELG1-Luc MMS: inhibits ELG1-dependent repair under MMS stimulation in HEK293T cells; shares compounds with ELG1 DNA repair; HEK293T luciferase-tagged ELG1 level, MMS stimulated; Potency, µM (top dose mostly 46.1 µM), without a hit: at the highest dose activity change, negative = inhibition, usual class: inhibitors; 670 tested, 53% active; also: % is scaled to controls: 0 for no effect and ±100 for the full control effect; nearly all actives have a fitted effect of over 60% in size
ELG1 5-FU: qHTS screen for small molecules that inhibit ELG1-dependent DNA repair: Hit Confirmation with 5FU Viability. shares compounds with ELG1 DNA repair. cell viability with 5-FU, ELG1-dependent repair. Potency, µM (series often up to 46.1 µM), for the others: at the top dose activity change, negative = viability loss, hits mostly cytotoxic. 670 tested, under 10 active. AID 624250, 2012;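 also: ELG1-luc HEK293T cells cotreated with 5-fluorouridine at 10 µM final; viability measured 16 h after compound addition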
ELG1 MMS cell: qHTS screen for small molecules that inhibit ELG1-dependent DNA repair: Hit Confirmation with MMS Viability; shares compounds with ELG1 DNA repair; Cell viability with MMS, ELG1-dependent DNA repair; Potency, µM (top dose mostly 46.1 µM), inactives show at the top dose activity change, negative = viability loss, hits mostly cytotoxic; 670 tested, 33% active;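 also: ELG1-luc HEK293T cells co-treated with 10 µM MMS; viability read 16 h after compound addition; % is scaled to controls: 0 for no effect and ±100 for the full control effect; nearly all actives have a fitted effect of over 60% in size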
ELG1 unstim viab: qHTS screen for small molecules that inhibit ELG1-dependent DNA repair: Hit Confirmation with Unstimulated Viability Assay; 900 tested, 8% active; shares compounds with ELG1 DNA repair; cell viability counter-screen, unstimulated, luminescence; Potency, µM (top dose mostly 45.9 µM), for the others: top-dose activity change, negative = loss of viability, actives largely listed as cytotoxic;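 also: compound exposure lasted 16 hours before reading; % is scaled to controls: 0 for no effect and ±100 for the full control effect; nearly all actives have a fitted effect of over 55% in size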
FLuc biochem: qHTS screen for small molecules that inhibit ELG1-dependent DNA repair: Hit Confirmation in Biochemical Luciferin Assay. shares compounds with ELG1 DNA repair. purified firefly luciferase, luminescence counter-screen. Potency, µM (highest dose often 57.5 µM), for inactives: at the top dose activity, negative = inhibition, most hits filed as inhibitors. 350 tested, 10% active. AID 624253, 2012; also: % is scaled to controls: 0 for no effect and ±100 for the full control effect
An asterisk follows results filed as active; [ ] = dose if it differs, or a comment. An excerpt weighted towards active compounds, which were near 9.4% of everything screened. Calls follow the shape of the dose curve; as a rule, active = well fitted curve in the direction sought with a large enough effect; inconclusive = small, poorly fitted or top-dose-only effect, or another doubt; inactive = no such curve, though single readings can be large; an effect the other way counts as inactive or inconclusive. Potency is read from the fitted curve at half-maximal effect.

Screening O=C(N/N=C/c1c(Cl)cccc1Cl)c1cccc(F)c1 returned ELG1 genotoxic 17%, Rab9 promoter act 24%, FLuc counter -7%, ELG1 DNA repair inconclusive, SMN2 splice up -3% and NPC1 prom act 12%.
Cc1cc(NC(=O)c2cnn3c(C(F)(F)F)cc(-c4ccc(Br)cc4)nc23)no1 was read as ELG1 genotoxic -7%, Rab9 promoter act -3%, FLuc counter 10%, ELG1 DNA repair 15µM*, SMN2 splice up -16%, NPC1 prom act 1%, ELG1 FLuc counter 2%, ELG1 Luc conf 5µM*, ELG1-Luc MMS -7%, ELG1 5-FU inconclusive, ELG1 MMS cell 2%, ELG1 unstim viab -20% and FLuc biochem 4%.
C#Cc1ccc([C@H]2C=C(C(=O)N3CCN(Cc4ccc5c(c4)OCO5)CC3)O[C@@H](OCc3ccc(CO)cc3)C2)cc1 was read as ELG1 genotoxic -10%, Rab9 promoter act -5%, FLuc counter -1%, ELG1 DNA repair 1.6µM*, NPC1 prom act -4%, ELG1 FLuc counter -7%, ELG1 Luc conf 5.6µM*, ELG1-Luc MMS inconclusive, ELG1 5-FU inconclusive, ELG1 MMS cell inconclusive, ELG1 unstim viab -3% and FLuc biochem -1%.
`COc1ccc(-n2nc(C(=O)NCC(=O)Nc3cc(OC)c(OC)c(OC)c3)c3ccccc3c2=O)cc1` gave ELG1 genotoxic -20%, Rab9 promoter act 0%, FLuc counter -1%, ELG1 DNA repair 3.3µM*, NPC1 prom act 2%, ELG1 FLuc counter 70%, ELG1 Luc conf 3.2µM*, ELG1-Luc MMS 13µM*, ELG1 5-FU 15%, ELG1 MMS cell -18%, ELG1 unstim viab inconclusive and FLuc biochem 5%.
Screening N#Cc1cc2cc3c(cc2nc1SCC(=O)N1CCOCC1)OCO3 returned ELG1 genotoxic 3.7µM*, Rab9 promoter act 1.6µM*, ELG1 DNA repair inconclusive, NPC1 prom act 1.3µM*, ELG1 FLuc counter 49%, ELG1 unstim viab 0% and FLuc biochem -10%.
`CC(C)c1ccc(OCC(=O)NNC(=S)NC(=O)c2cccs2)c(Br)c1` gave ELG1 genotoxic 0%, Rab9 promoter act -2%, FLuc counter 0%, ELG1 DNA repair 2% and NPC1 prom act 1%.
CCCCNc1nc2c(-c3cccc(Br)c3)nnn2c2ccccc12 was read as FLuc counter 1% and SMN2 splice up 0%.
`CCCOC(=O)c1ccc(OCC(O)Cn2c(C)nc3ccccc32)cc1` (centres undefined) gave ELG1 genotoxic 10µM*, Rab9 promoter act -31%, FLuc counter 3%, ELG1 DNA repair 1.5µM*, SMN2 splice up -88%, NPC1 prom act -22%, ELG1 Luc conf inconclusive, ELG1-Luc MMS 1.8µM*, ELG1 5-FU -4%, ELG1 MMS cell 2µM* and ELG1 unstim viab inconclusive.
For COc1ccc(C(=O)Nc2ccc(NC(=O)c3cccs3)cc2)cc1OC the results were FLuc counter 0% and SMN2 splice up -3%.
`Cc1ccc(CCNC(=O)C2COc3ccccc3C2)cc1` (centres undefined) gave FLuc counter -6%.
For O=Cc1ccc(OCCCOc2cccc3cccnc23)cc1 the results were ELG1 genotoxic 16%, Rab9 promoter act 0%, FLuc counter -6%, ELG1 DNA repair 21% and NPC1 prom act -2%.
